Test results as given in PubChem BioAssay AID1986 (Sanford-Burnham Center for Chemical Genomics, 2009).
Screen size: about 290,000 compounds; about 890 (0.31%) were called active. Rule as the data show it: active = inhibition mostly above about 52% (no sharp cut-off); inactive = mostly below about 76%. The sample as a whole holds a higher share of actives than the screen did.

Assay: cell-free HIV fusion peptide-binding blockers – biochemical, uHTS, fluorescence dequenching, primary screen (AID 1986)
Conditions: 30 min, stronger effect = higher value
[1] = measured here: repeat confirmation average inhibition, at 18.6 µM

| SMILES | inhibition (at 20 µM) | inhibition [1] |
| --- | --- | --- |
| CCc1nc(N[C@@H](CC(C)C)C(=O)O)c2oc3ccccc3c2n1 | 4.3% (inactive) |  |
| CCOc1cc(NC(=S)NCCCN2CCOCC2)c(OCC)cc1NC(=O)c1cccs1 | -2.2% (inactive) |  |
| Cc1cccc(NC(=O)CN2C(=O)S/C(=C\c3ccc(-c4cccc(C(=O)O)c4C)o3)C2=O)c1 | 55.2% (active) |  |
| N#Cc1c(C(F)(F)F)cc(-c2ccccc2)nc1SCc1nc(N)nc(N2CCOCC2)n1 | 66.7% (active) |  |
| Cc1nc(NC(=O)CSc2cc(C)c3ccccc3n2)c(Cl)cc1Cl | -0.4% (inactive) |  |
| O=Cc1c(Sc2ccccc2)nc2ccccn2c1=O | 2.6% (inactive) |  |
| Cc1ccc(C)c(C(=O)CSc2nc3ccccc3c(=O)[nH]2)c1 | 1.9% (inactive) |  |
| O=C(/C=C/c1cc([N+](=O)[O-])ccc1OC(F)F)Nc1cccc2ccccc12 | 1.3% (inactive) |  |
| O=C(/C=C/c1ccccc1)Nc1ccc(Cl)cn1 | 1% (inactive) |  |
| O=C1Nc2ccccc2Oc2cc([N+](=O)[O-])cc(Oc3ccccc3)c21 | 59.7% (active) |  |
| O=C(/C=C\c1ccco1)c1ccc(NC(=O)c2ccco2)cc1 | 58.2% (inactive) | 3% |
| CC(/C=C1\SC(=S)N(CC(=O)O)C1=O)=C\c1ccccc1 | 35.8% (inactive) |  |
| COc1c(Br)cc(/C=N/n2c(-c3ccccc3)n[nH]c2=S)c(O)c1Br | 44.2% (inactive) |  |
| N#C/C(=C/c1ccc(N2CCOCC2)o1)C(=O)NC1CCCCC1 | 80.5% (active) |  |
| Cc1ccc(S(=O)(=O)N/N=C\c2cc([N+](=O)[O-])ccc2Cl)cc1 | 2.5% (inactive) |  |
| O=C(O)CSc1cc(C(=O)c2ccccc2O)cn2c(=O)c3c(-c4ccccc4)csc3nc12 | 59.6% (active) |  |
| COc1ccc([C@@H]2[C@H]3CN(C(C)=O)CC=C3C(C#N)=C(N)C2(C#N)C#N)c2ccccc12 | -3.1% (inactive) |  |
| Cc1cc(NC(=O)CSCC(=O)N(c2cccc(Cl)c2)C(C(=O)NC2CCCCC2)c2ccc(O)c(O)c2)no1 (centres undefined) | 11.2% (inactive) |  |
| O=C(Nc1ccc(F)cc1)c1oc2ccccc2c1NC(=O)C1CC1 | -0.2% (inactive) |  |
| COc1ccc2c(Cl)c(C(=O)NN)sc2c1 | 1.3% (inactive) |  |
| Cc1ccccc1NC(=O)CN1C(=O)S/C(=C\c2ccc(-c3cccc(C(=O)O)c3C)o2)C1=O | 32% (inactive) |  |
| O=C1NC(=Nc2ccc3ccccc3c2)S/C1=C/c1ccco1 | 54.8% (active) |  |
| O=C(N/N=C/c1cccs1)/C(=C/c1ccccc1)NC(=O)c1ccccc1 | 1.7% (inactive) |  |
| CC1=CN2C(=N)/C(=C/c3ccc(C)o3)C(=O)N=C2S1 | 5.4% (inactive) |  |
| Cc1ccc(-n2nc3c(c2NC(=O)c2ccc4c(c2)OCO4)CS(=O)C3)cc1 (centres undefined) | -0.3% (inactive) |  |

| SMILES | inhibition (at 20 µM) | inhibition [1] |
| --- | --- | --- |
| O=C(O)C(Cc1ccccc1)N1C(=O)/C(=C/c2ccccc2)SC1=S (centres undefined) | 21.1% (inactive) |  |
| COc1ccccc1C(=O)NNC(=O)c1cccc(C)c1 | 0.2% (inactive) |  |
| CCOC(=O)c1ccc(N2C(=O)c3n[nH]c(-c4ccco4)c3C2c2cccc([N+](=O)[O-])c2)cc1 (centres undefined) | 14.6% (inactive) |  |
| CC1=NOC(=O)/C1=C/c1ccc(N(C)C)cc1 | -2.2% (inactive) |  |
| COCCNC(=S)N1CCN(c2cccc(C(F)(F)F)c2)CC1 | -0.5% (inactive) |  |
| COc1ccc(C(=O)NCc2nnc(SCC(=O)Nc3ccccc3F)o2)cc1 | -1.8% (inactive) |  |
| COc1ccc(S(=O)(=O)/N=C2/NC(=O)/C(=C/c3ccco3)S2)cc1 | 70.3% (inactive) | 9.9% |
| CCOCCCNC(=O)c1cc2c(=O)n3cccc(C)c3nc2s1 | -1.3% (inactive) |  |
| O=[N+]([O-])c1ccc(/C=C/C2=NN(c3ccccc3)C(c3ccco3)C2)cc1 (centres undefined) | 35% (inactive) |  |
| O=[N+]([O-])c1nn(-c2ccc3c(c2)OCCO3)n(O)c1=NCc1ccc(F)cc1 | -3.5% (inactive) |  |
| CCC1=NN2C(=N)/C(=C\c3cccn3-c3ccc(C)cc3C)C(=O)N=C2S1 | 51% (active) |  |
| CN1C(=S)N(c2cccnc2)C(=O)/C1=C\c1ccc(N(C)C)cc1 | 6.7% (inactive) |  |
| CC(C)(C)n1nc2c(c1NC(=O)Cc1cccc3ccccc13)CS(=O)C2 (centres undefined) | -1.8% (inactive) |  |
| CCCN1CCc2c(sc(NC(=S)NC(=O)c3ccccc3)c2C#N)C1 | 78.4% (active) |  |
| O=C(/C=C/c1ccco1)Nc1cccc(NC(=O)/C=C/c2ccco2)n1 | 93.3% (inactive) | 1.5% |
| C#CCOCCOCCOCCNc1nc(N2CCN(C(=O)[C@H]([C@@H](C)CC)n3cc([C@@H](N)CC(C)C)nn3)CC2)nc(N2CCN(C(=O)[C@H](CCCCN)n3cc([C@@H](N)CO)nn3)CC2)n1 | -1.1% (inactive) |  |
| N#CC1CC(c2ccccc2)=NN1c1ccccc1[N+](=O)[O-] (centres undefined) | -3.1% (inactive) |  |
| COc1cc(/C=N/Nc2nc3ccccc3s2)cc([N+](=O)[O-])c1O | 55.5% (active) |  |
| N#Cc1c2nc3ccccc3nc2n2cc(NC(=O)c3ccc(F)cc3)ccc12 | 76.7% (inactive) | -2.2% |
| C#CCOc1c(Br)cc(/C=C2/C(=O)ON=C2C)cc1OCC | 4.2% (inactive) |  |
| Cc1ccc(C(=O)O)cc1-c1ccc(/C=C2\SC(=O)N(CC(=O)Nc3ccc4c(c3)OCO4)C2=O)o1 | 69.1% (inactive) | 25.2% |
| O=[N+]([O-])c1c(NCCO)cc(N2CCC3(CC2)OCCO3)c2nonc12 | -2.2% (inactive) |  |
| Oc1ccc(N=C/C=C/c2ccc(Br)cc2)cc1-c1nc2ccccc2s1 | 64.1% (active) |  |
| CCOC(=O)c1ccc(N=C2SC(C(=O)NC)CC(=O)N2Cc2ccc(F)cc2)cc1 (centres undefined) | 0.9% (inactive) |  |
